RecA intein inh: inhibitors of M. tuberculosis RecA intein splicing; inhibition, % (no concentration beside the values); cell-free RecA intein splicing, fluorescence; actives 0.75% (n = 290,000); in the data active = inhibition above about 30%
RmlCD inh 1536: M. tuberculosis RmlC/RmlD inhibition. P9WH09+P9WH11. RmlC+RmlD coupled enzyme assay, percent inhibition; primary screen in compound mixtures. inhibition, % at 3.6 µM. actives 0.03% (n = 160,000). AID 1533; in the data active = inhibition mostly above about 34%, no sharp cut-off
A number is an active result; - = inactive; . = not tested or not shown. Hits are enriched below; roughly 0.77% of the tested compounds scored in any of these assays.

SMILES	RecA intein inh	RmlCD inh 1536
CSCCC(NC(=O)c1ccccc1)C(=O)Nc1ccc(NC(C)=O)cc1 (stereo not given)	-	-
Cc1cc(C)c(NC(=O)COc2ccccc2C(=O)Nc2ccc3c(c2)oc2ccccc23)c(C)c1	-	99
N[C@@H]1CCCC[C@H]1N.O=C(O)C(=O)O.[Pt]	50	.
COc1ccccc1-n1nnnc1SCC(=O)NCC1CCCO1 (stereo not given)	-	.
COc1cc(C(=O)NS(=O)(=O)c2ccccc2C)ccc1Cc1cn(C)c2ccc(NC(=O)OC3CCCC3)cc12	38	-
Cc1cccc(C(=O)NNC(=O)c2ccccc2)c1	-	-
CC(=O)C(=Nc1cccc(Cl)c1)NNc1ccccc1C	-	.
Cc1nc(NC(=O)CSc2nnc(C)n2CC2CCCO2)sc1C (stereo not given)	-	-
CCS(=O)(=O)CCSc1nc2ccccc2s1	-	.
O=C(Oc1ccc(-n2cnnn2)cc1)c1ccco1	38	-
COc1cccc(/C=N/NC(=O)c2cc3c(OC)cccc3[nH]2)c1OC	-	-
Cc1ccc(S(=O)(=O)NC(=O)c2ccc(-c3ccc(-c4ccccc4)cc3)o2)c(C)c1	36	.
C/C(=N\S(=O)(=O)c1ccc(C)cc1)N1CCN(S(=O)(=O)c2ccccc2)C1C(C)C (stereo not given)	-	.
Cc1cc(C(=O)N2CCN(c3cc(Cl)ccc3C)CC2)on1	-	.
Cc1ccc(OCC(O)CN2C(=O)NC(C)(C)C2=O)cc1C (stereo not given)	-	-
CC(C)CNC(=O)c1c(N)n(Cc2ccc3c(c2)OCO3)c2nc3ccccc3nc12	55	.
Cc1cccc(NC(=O)Cn2cc([N+](=O)[O-])cn2)n1	-	-
O=C(CCl)N=c1sccn1Cc1ccccc1Cl	-	-
COCCNC(=O)c1onc(CSc2cccc(OC)c2)c1C(=O)O	-	-
CC(C)c1cc(=O)n2[nH]c(N)nc2n1	-	-
O=c1oc(-c2ccccc2)cc(Cl)c1Cl	47	.
CCOc1ccc(N2C(=O)c3ccc(C(=O)OCC(=O)N(CC)C4CCS(=O)(=O)C4)cc3C2=O)cc1 (stereo not given)	-	-
Cc1[nH][nH]c(=O)c1C(c1c(C)[nH][nH]c1=O)c1cn(Cc2ccc(F)cc2)c2ccccc12	.	-
Cc1cccc(OCC(=O)NCc2nc(-c3ccccc3)no2)c1	-	.
CCCOC(=O)c1ccc(OC(=O)c2ccco2)cc1	37	.
SMILES	RecA intein inh	RmlCD inh 1536
O=C(Nc1nnc(/C=C/c2ccccc2)s1)c1ccco1	-	-
O=S(=O)(c1ccc(Cl)cc1)c1cnc2ccccc2n1	-	-
Cc1cccc(OCC(=O)N2CCN(C(=O)COc3ccc(Cl)cc3)CC2)c1	-	.
COCCNC(=O)c1c(N)n(CCC(C)C)c2nc3ccccc3nc12	-	.
O=C(NCCO)Nc1ccc2nsnc2c1	.	-
O=C(COc1ccccc1[N+](=O)[O-])Nc1cc(Cl)ccc1C(=O)O	-	-
O=C(CCCN1C(=O)/C(=C\c2ccccc2)SC1=S)Nc1ccc(O)cc1	32	-
O=C(CCl)N=c1sccn1Cc1ccc(Cl)cc1Cl	44	-
CN(C)Cc1c(C(=O)N/N=C/c2ccc(OCc3c(F)cccc3Cl)cc2)nnn1-c1nonc1N	-	.
O=C(O)c1cn(Cc2ccccc2)c2ccccc2c1=O	-	-
O=C(O)COc1cccc(/C=C2/SC(=S)N(Cc3ccccc3)C2=O)c1	45	.
CCOc1cc(N2CCOCC2)c(OCC)cc1NC(=O)COC(=O)CCn1c(C)csc1=O	-	.
Cc1ccc(-n2nnnc2CCl)cc1	46	-
Cc1ccc(NC(=O)COc2cccc(/C=C3\SC(=S)N(CCC(=O)O)C3=O)c2)cc1Cl	31	.
Cc1cccc(OCC(=O)Oc2ccc(Cl)cc2)c1	34	.
COc1ccc(/C=C(/C#N)C(=O)Nc2ccc(O)cc2)cc1C(=O)O	45	-
Cc1noc(C(=O)N2CCN(c3ccc(F)cc3)CC2)c1Cl	-	-
COc1ccc(Nc2nnc(C)c(=O)[nH]2)c(OC)c1	-	-
O=C(O)C1CCCCC1C(=O)OCCCCOC(=O)C1CCCCC1C(=O)O (stereo not given)	-	-
Cn1c(SCC(=O)NCCc2ccccc2)nnc1C1CCCCC1	-	.
CCOc1ccccc1CNC(=O)C1CCN(C(=O)N2CC(C)Oc3ccc(C)cc32)CC1 (stereo not given)	-	.
COc1ccc(C(=O)OCCOc2ccccc2C(C)=O)c(O)c1	.	-
NC(=O)c1cc(C(=O)c2ccc(Cl)cc2Cl)c[nH]1	-	-
Cc1cccc(C(=O)c2cnc3ccccc3c2-c2ccccc2)c1	33	-
CC1=NNC(=O)C1C(c1cccc(O)c1)C(C#N)C#N (stereo not given)	60	-
C[C@@H]1Cc2c(O)c(O)cc(O)c2C(=O)O1	-	.
OCCNC(=S)Nc1ccc2nsnc2c1	46	-
